An excerpt weighted towards active compounds, which were near 2.9% of everything screened.
proKLK7 act – proKLK7 (human) activation, primary screen | purified proKLK7, EDANS-DABCYL substrate fluorescence; 100% is mature enzyme control, 0% vehicle | hit rate 0.9% among 370,000 | activation, % at 7 µM | AID 652039;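 active = activation above the mean of all tested compounds plus 3 SD, computed per campaign excluding outliers beyond control limits, cut at about 13% in these data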
Target sequence (P49862 whole entry, looked up): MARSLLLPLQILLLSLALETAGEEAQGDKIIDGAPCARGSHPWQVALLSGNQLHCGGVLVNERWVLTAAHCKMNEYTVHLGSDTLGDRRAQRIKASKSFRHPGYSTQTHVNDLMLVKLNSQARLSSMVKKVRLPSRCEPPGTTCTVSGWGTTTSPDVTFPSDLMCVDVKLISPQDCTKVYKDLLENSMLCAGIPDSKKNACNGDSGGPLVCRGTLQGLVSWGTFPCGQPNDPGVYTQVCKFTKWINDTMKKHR
PLCb3 inh – PLC-beta3 (human) inhibition, primary screen; hit rate 0.18% among 370,000; Q01970; Purified PLC-beta3, fluorogenic substrate, fluorescence; inhibition, % at 12.2 µM; AID 720704; in the data active = inhibition above about 11%;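 note: 0% = median of compound wells on plate and 100% = full blocker control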
PLC-gamma1 inh – PLC-gamma1 (human) inhibition, primary screen. P19174. purified PLC-gamma1, fluorogenic substrate, fluorescence. inhibition, % at 12.2 µM. hit rate 0.84% among 370,000; in the data active = inhibition above about 9.5%
ADAM17 inh – inhibits human ADAM17; P78536; recombinant ADAM17, EDANS/DABCYL FRET peptide cleavage; inhibition, % at 6.95 µM; hit rate 0.83% among 370,000; AID 720648;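 active = inhibition above the mean of compounds lying between control limits plus 3 SD, set per campaign, cut at about 8.5% in these data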;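 note: 0% = DMSO-only wells as the low control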
ADAM10 inh – inhibits human ADAM10; O14672; recombinant ADAM10, EDANS/DABCYL FRET peptide cleavage, 3 h; inhibition, % at 7 µM; hit rate 0.62% among 370,000; AID 720582;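 active = inhibition above a per-campaign cutoff equal to the mean of compounds falling between control-based bounds plus 3 SD, cut at about 20% in these data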;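 note: 0% = DMSO wells while the 100% control is not disclosed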
proKLK7 act conf – proKLK7 activation, confirmation; shares compounds with proKLK7 act; purified proKLK7, EDANS-DABCYL substrate fluorescence; scaled: vehicle 0, mature enzyme 100; activation, % at 7 µM; hit rate 68% among 3,200;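 active = activation, as change over the incubation, above the mean of all tested compounds plus 3 SD, cut at about 13% in these data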
EDANS interfere – counter-screen for kallikrein-7 activators: EDANS-DABCYL optical interference; EDANS-DABCYL substrate fluorescence interference, no enzyme, 4 h; solvent 0%, active enzyme control 100%; shares compounds with proKLK7 act; activation, % at 7 µM; hit rate 80% among 3,200;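 active = activation above the all-compound mean plus 3 SD, ignoring values outside control-based bounds, cut at about 4.8% in these data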;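 note: value is the 4 h activation minus the activation read at time zero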
EDANS interf – EDANS fluorescence interference in dose response, no enzyme; shares compounds with proKLK7 act; EDANS-DABCYL peptide fluorescence interference; EC50, µM; AID 720493; hit rate 20% among 250;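 active = compounds that raise the fluorescence signal in this interference counterscreen, with EC50 at or below 10 µM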;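 note: intact quenched peptide substrate alone read at 355 nm excitation and 520 nm emission; signal is fluorescence gain from T0 to T4 after four hours at room temperature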
Active calls of the source: *; i = inactive; / = not tested or not shown.

SMILES	proKLK7 act	PLCb3 inh	PLC-gamma1 inh	ADAM17 inh	ADAM10 inh	proKLK7 act conf	EDANS interfere	others
COc1cc(Cn2c3ccc(NC(=O)CCc4ccc(O)cc4)cc3c(=O)n2C)ccc1F	13.0*	-278.1	-194.4	-316.3	i	5.0	10.4*
O=C(NCCO)c1ccc(-c2cnc3cccnn23)cc1	48.3*	i	i	i	i	62.8*	78.2*
COC(=O)C1=C(C)N(C)C(=O)NC1c1cc2c(cc1[N+](=O)[O-])OCO2 (stereo not drawn)	4.3	-63.3	-58.5	-23.2	-58.5	/	/
CC(=O)Nc1c2c3c(cccc3n(C)c1=O)C(=O)c1ccccc1-2	23.0*	-322.9	-253.2	-20.6	-63.3	22.8*	20.8*
CN1CCN(C(=O)c2ccc(-c3cccs3)s2)CC1	32.5*	-329.0	-305.6	-303.2	i	6.5	5.3*
COc1ccc(C2Nc3ccccc3C(=O)N2NC(C)=O)c(OC)c1 (stereo not drawn)	20.8*	i	-443.8	-284.7	i	19.8*	15.7*	EDANS interf=>69.6
C[C@@H]1ON(C)[C@H]2C[C@H]3c4[nH]c5c(-c6ccccc6)cccc5c4CCN3C(=O)[C@@H]12	-30.8	-328.6	-258.8	-158.8	i	/	/
Cc1cc(=O)oc2cc(O)ccc12	99.5*	i	i	i	i	62.6*	64.0*
CC1(C(=O)NS(=O)(=O)C2CC2)CCCN(C(=O)c2ccco2)C1 (stereo not drawn)	0.0	2.4	-0.8	-2.7	-2.5	/	/
CC(C)N(Cc1cn(Cc2ccccc2)nn1)S(=O)(=O)c1ccc(F)cc1Br	-0.3	0.9	2.5	2.6	6.9	/	/
COc1ccc(-c2nnc(SCC(=O)Nc3ncc(C(F)(F)F)cc3Cl)n2CC(C)C)cc1	0.4	2.7	-4.0	-5.6	-9.9	/	/
CN(C(=O)COC(=O)c1ccccc1NCCO)C1CCS(=O)(=O)C1 (stereo not drawn)	14.0*	i	-386.6	i	i	39.5*	41.5*
Cc1cccc(O)c1C	-0.8	-1.0	4.5	-0.7	-13.5	/	/
NC(=O)c1ncn([C@@H]2O[C@H](C(=O)N[C@H](Cc3c[nH]c4ccccc34)C(=O)O)[C@@H](O)[C@H]2O)n1	0.9	-1.2	-5.7	-0.9	-17.8	/	/
N#CCc1ccc(-c2cccc3nccn23)cc1	21.7*	-408.0	-285.2	-470.8	i	13.2*	26.0*
COc1cc(C2Nc3ccc4ccccc4c3C3=C2C(=O)CC(C)(C)C3)ccc1OC(C)C(=O)O (stereo not drawn)	24.1*	i	i	i	i	0.0	12.7*
COc1ccc2nc(NC(=O)Nc3ccccc3)sc2c1	-0.2	1.3	2.6	-3.5	-2.4	/	/
Cc1oc2c(CN3CCCCC3C)c(O)ccc2c(=O)c1-c1ccccc1 (stereo not drawn)	33.9*	i	i	i	i	47.0*	59.4*
CCCc1cc(=O)oc2c(CN(CC)CC)c(O)c(Cl)cc12	53.4*	i	i	i	i	65.7*	67.7*
O=S(=O)(NC1CCCCCCC1)c1ccc(F)cc1	0.0	-2.0	-0.8	-5.0	-7.6	/	/
CCOC(=O)c1nn(-c2ccc(F)cc2)c2nc(-c3ccccc3)c(C#N)c(=O)n12	40.1*	-405.2	-382.0	-135.0	-416.3	138.2*	146.4*
COC(=O)[C@H](C(C)C)N1Cc2nnn(CC3CCCCC3)c2-c2cc(F)ccc2S1(=O)=O	0.6	1.7	2.6	3.5	8.2	/	/
COc1ccc(-c2ncccc2OC(=O)C23CC4CC(CC(C4)C2)C3)cc1OC	18.3*	-147.0	-122.7	-138.3	i	12.0	8.2*
CCCC(NC(=O)COc1cc2c(c3oc(=O)cc(C)c13)CCC(C)(C)O2)C(=O)O (stereo not drawn)	9.4	-230.7	-149.1	-163.5	-431.0	/	/
Nc1nc2ccccc2n1S(=O)(=O)c1ccc(Cl)cc1	-0.3	3.4	3.0	5.8	1.3	/	/
SMILES	proKLK7 act	PLCb3 inh	PLC-gamma1 inh	ADAM17 inh	ADAM10 inh	proKLK7 act conf	EDANS interfere	others
COc1ccccc1COC(=O)c1cccc(S(=O)(=O)N(C)Cc2ccccc2)c1	0.4	-6.6	-6.0	5.4	1.4	/	/
Cc1ccc2nc(NC(=O)c3ccc4ncsc4c3)sc2c1	14.5*	-113.5	-81.8	-11.1	-82.0	14.7*	6.8*	EDANS interf=i
CCN(CC)C(=O)CC[C@H]1CC[C@]2(CCCN(C(=O)c3ccccc3)C2)O1	0.1	-5.0	2.9	-7.0	-13.7	/	/
Cc1ccc(COn2c(-c3ccc(Cl)cc3Cl)nc3ncccc32)cc1	-0.3	-6.9	-2.0	-3.3	-8.5	/	/
S=C(Nc1ccc(Br)cc1)OCCN1CCCC12CCC(c1ccccc1)CC2 (stereo not drawn)	/	0.9	-0.1	5.0	1.7	/	/
CC(=O)Oc1cc2oc(=O)c3c(c2cc1Cl)CCC3	73.6*	i	i	i	i	339.7*	402.6*
Cc1nc(Nc2ncc(C(=O)Nc3c(C)cccc3Cl)s2)cc(N2CCN(CCO)CC2)n1	0.3	-6.8	-2.6	-0.8	-11.1	/	/
COc1ccc(NC(=O)c2cccc(S(=O)(=O)N3CCc4ccccc43)c2)cn1	0.2	-3.9	2.4	-0.2	4.2	/	/
Nc1nc(-c2ccco2)nn1C(=O)c1ccccc1	-0.1	1.8	-1.2	-4.7	-16.1	/	/
COc1ccc(-c2cc(=Nc3c(C)n(C)n(-c4ccccc4)c3=O)c3ccccc3o2)cc1	39.6*	i	-361.0	i	i	43.5*	53.4*
N=c1n(N)c2ccccc2n1CC(=O)c1ccc(Br)cc1	-0.3	-8.2	-3.3	-1.9	2.4	/	/
N#Cc1c(N)n(-c2cccc(O)c2)c2nc3ccccc3nc12	116.6*	i	i	i	i	42.2*	47.0*
COC(=O)[C@H](C(C)C)N(CCc1cn(CC2CCCCC2)nn1)S(=O)(=O)c1ccccc1Br	0.6	-1.4	2.5	0.1	3.3	/	/
CC(=O)c1c(C)nc2nonc2c1N	15.8*	i	i	-60.7	-153.2	32.8*	37.8*
C=CCNc1oc(/C=C/c2ccccc2)nc1C#N	45.9*	i	i	i	i	66.4*	67.8*
COC(=O)CNC(=O)CNC1(C(=O)NCCc2c[nH]c3ccccc23)CCCCC1	/	-0.7	2.0	-4.1	-1.7	/	/
